High-throughput results from PubChem.
Vc quorum ag: inducers of Vibrio cholerae quorum light production without autoinducers, primary screen, BH1578 luxS cqsA deficient, single point | V. cholerae BH1578 lux reporter, luminescence, 6 h | activation, % at 18.7 µM | 350,000 tested, 0.16% active; in the data active means activation mostly above about 9.7%, no sharp cut-off
ugtP null kill: growth inhibition of ugtP-null S. aureus, primary screen, RN4220 ugtP deletion, OD600; 16 h; growth inhibition, % (test concentration not listed); 330,000 tested, 0.54% active; AID 1259309, 2017; in the data active means growth inhibition above about 68%
RN4220 kill: growth inhibition of S. aureus RN4220, primary screen, OD600. 16 h. inhibition, % (test concentration not listed). 330,000 tested, 0.33% active. AID 1259311, 2017; in the data active means inhibition above about 85%
TcdB inh: TcdB glycohydrolase inhibitors, primary screen, biochemical, single point, plate reader. 350,000 tested, 0.24% active. AID 652162, 2013. TcdB glycohydrolase enzymatic assay. inhibition, % at 9.99 µM. Toxin B (Clostridioides difficile), P18177; in the data active means inhibition above about 10%
Of the large screens only hits and unclear results are named; the others gave an inactive call. Most compounds without a hit are left out; they make up all but 0.67% or so of the library.

O=C(NNc1ccc(-c2csnn2)cc1)c1ccccc1C(F)(F)F	TcdB inh 12
CC(C(O)c1ccccc1)N(C)C(=O)Cc1ccccc1 (stereo not given)	none (no result: Vc quorum ag, TcdB inh)
COC(C)(C)[C@]12CC(O)(c3ccccc3)ON1C1CCCCC1N2O (stereo not given in full)	none (no result: Vc quorum ag, TcdB inh)
CC1CCC(C(C)C)C(OC(=O)Cn2c(-c3ccc(F)cc3)[n+](C)c3ccccc32)C1 (stereo not given)	ugtP null kill 100, RN4220 kill 97
COCCCNC(=S)NN=Cc1ccc(N(C)C)cc1Cl	none (no result: Vc quorum ag, TcdB inh)
CC(=O)Nc1ccc(/C=N\NC(=O)CNS(=O)(=O)c2ccc([N+](=O)[O-])cc2)cc1	none (no result: ugtP null kill, RN4220 kill)
NC(Cc1ccc(O)cc1)c1nnc(C(CC(=O)O)NC(=O)C2CCNCC2)o1 (stereo not given)	none (no result: Vc quorum ag, TcdB inh)
COc1ccc(OC)c(C=NNC(=O)CC(=O)NCCc2ccccc2)c1	none (no result: Vc quorum ag, TcdB inh)
CC(C)CC(NC(=O)c1nc[nH]c1C(=O)NCc1ccccc1)C(=O)OC(C)(C)C (stereo not given)	none (no result: Vc quorum ag, TcdB inh)
CC(CCc1oc2ccc(Br)cc2c1-c1ccc(C)o1)=NO	ugtP null kill 89.4 (no result: Vc quorum ag, TcdB inh)
O=C(Nc1nnc(C2=COCCO2)o1)c1ccc(F)cc1	none
O=C(N[C@H](CO)[C@H](O)c1ccc([N+](=O)[O-])cc1)C(Cl)Cl	ugtP null kill 98.3, RN4220 kill 97.6
Cc1cc2c(cc1C)C(=O)C(Br)=C(N)C2=O	none
CCOc1cc(C=NNC(=O)c2ccccc2-n2cccc2)ccc1O	none (no result: Vc quorum ag, TcdB inh)
COc1cc(/C=C/C(=O)OCC(=O)NC(=O)NC(C)(C)C)ccc1O	TcdB inh 16
COc1ccc(-c2coc3c(C)c4oc(=O)c(CC(=O)O)c(C)c4cc23)cc1	ugtP null kill 100, RN4220 kill 93
CCOC(=O)C(O)(NC(=O)c1cccnc1)C(F)(F)F (stereo not given)	RN4220 kill 83.7 (no result: TcdB inh)
COc1ccc(C=NNC(=O)c2cnccn2)c(OC)c1OC	none (no result: Vc quorum ag, TcdB inh)
O=C(O)CC(C(=O)O)N1C(=O)/C(=C/c2ccc(-c3nc4ccccc4s3)o2)SC1=S (stereo not given)	none (no result: TcdB inh)
Cc1nn(CC(=O)NC2C(=O)N3C(C(=O)O)=C(CSc4nnnn4C)CSC23)cc1Br (stereo not given)	ugtP null kill 99.3, RN4220 kill 100.0
CCOC(=O)c1cnn(-c2nc(SC)nc3sc4c(c23)CCCC4)c1N	ugtP null kill 100, RN4220 kill 100 (no result: TcdB inh)
CCOC(=O)C1C2COc3ccc(Br)cc3C2N2C(=O)N(c3cccc(F)c3)C(=O)[C@]12C (stereo not given in full)	none (no result: Vc quorum ag, TcdB inh)
O=C(NC(CO)Cc1ccc([N+](=O)[O-])cc1)C(Cl)Cl (stereo not given)	ugtP null kill 99.1, RN4220 kill 94.4 (no result: TcdB inh)
Cc1ccc(C(=O)N2C3CN(C)C(=O)[C@@]2(Cc2ccccc2)C2C(=O)N(Cc4ccccc4)C(=O)C32)cc1 (stereo not given in full)	none (no result: Vc quorum ag, TcdB inh)
Cc1cccn2c(=O)nc(SCC(=O)c3ccccc3)nc12	none
CC(C)CC(NC(=O)c1nc[nH]c1C(=O)NCCCCCN)C(=O)OCc1ccccc1 (stereo not given)	none (no result: Vc quorum ag, TcdB inh)
CNc1ccc2oc(CC3O[C@@]4(CCC3C)OC(C(C)C(=O)c3ccc[nH]3)C(C)CC4C)nc2c1C(=O)O (stereo not given in full)	ugtP null kill 99.5, RN4220 kill 96.4 (no result: Vc quorum ag, TcdB inh)
COc1ccc(NC(=O)N(C)CC2Oc3ccc(NC(=O)CCC(F)(F)F)cc3C(=O)N(C(C)CO)CC2C)cc1 (stereo not given)	none (no result: Vc quorum ag, TcdB inh)
CNC(=O)C[C@@H]1CC[C@@H]2[C@H](COc3ccc(NC(=O)c4ccc(OC)cc4)cc3C(=O)N2C)O1	none (no result: Vc quorum ag, ugtP null kill, RN4220 kill)
C=CCn1c(O)c(CN2CCN(Cc3ccccc3)CC2)c(C)c(C#N)c1=O	Vc quorum ag 16.7 (no result: TcdB inh)
CC[n+]1c(/C=C2\Sc3ccccc3N2C)ccc2cccc(C)c21	ugtP null kill 101, RN4220 kill 100
CC1CN(C(C)CO)C(=O)c2cc(NC(=O)Cn3cnnn3)ccc2OC1CN(C)CC1CCCCC1 (stereo not given)	none (no result: Vc quorum ag, TcdB inh)
CCC1(C)Cc2ccccc2-c2nc(NN)[nH]c(=O)c21 (stereo not given)	none
COc1ccc(C=NN(C)C2=NCCN2)c(OC)c1OC	none (no result: Vc quorum ag, TcdB inh)
CC12CCC3C(=CCc4cc(O)ccc43)C1CC(=NO)C2O (stereo not given)	TcdB inh 13.0 (no result: Vc quorum ag, ugtP null kill, RN4220 kill)
CCOc1ccccc1-n1c(C)nc2cc(C(=O)O)ccc21	TcdB inh 20
CC(Sc1nc2ccccc2n1C)C(=O)Nc1ccc(N2CCOCC2)cc1 (stereo not given)	TcdB inh 13
COCc1nnc(NC(=O)c2ccc(S(=O)(=O)N3CCCc4ccccc43)cc2)o1	none
NS(=O)(=O)c1cc2c(cc1Cl)NCNS2(=O)=O	Vc quorum ag 24
CCNC(=O)[C@@H]1[C@@H](CO)[C@@H]2Cn3c(ccc(-c4ccccc4)c3=O)[C@@H]2N1CC	none (no result: Vc quorum ag, ugtP null kill, RN4220 kill)
Cc1ccccc1OCC(=O)ON=C(N)Cc1ccc(Cl)cc1	none (no result: Vc quorum ag, TcdB inh)
COc1cccc(N2CCN(C(=O)c3ccc(CS(=O)Cc4ccccc4Cl)o3)CC2)c1 (stereo not given)	none
CN(c1ccccc1)S(=O)(=O)c1ccc(NC(=O)c2ccc(-c3ccccc3)cc2)cc1	none
O=C(Nc1ccc(N2CCOCC2)c(Cl)c1)c1ccc(F)cc1	TcdB inh 17
Cc1cccc(-c2n[nH]c(=S)n2/N=C/C=C/c2ccco2)c1	TcdB inh 10 (no result: ugtP null kill, RN4220 kill)
CCC(C)C(C(=O)N1CCN(C(=O)OC(C)(C)C)CC1)n1cc(-c2cn(C(C)C(=O)N3CCN(C(=O)OC(C)(C)C)CC3)nn2)nn1 (stereo not given)	none (no result: Vc quorum ag, TcdB inh)
Cc1ccc(CN2C(=O)CN=C(c3ccccc3)c3ccccc32)cc1	TcdB inh 12.3
CCOC(=O)NN=Cc1ccc(OCCSc2ccc(Cl)cc2)c(OCC)c1	none (no result: Vc quorum ag, TcdB inh)
O=C(NCc1ccccc1)C1=CC(c2csc3ccccc23)CC(OCCCCO)O1 (stereo not given)	none (no result: Vc quorum ag, TcdB inh)
O=[N+]([O-])c1ccc(-c2nc(Nc3cccc(O)c3)c3ccccc3n2)cc1	ugtP null kill 83, RN4220 kill 85
COc1cc(C=NNC(=O)c2ccccc2-n2cccc2)ccc1O	TcdB inh 13
Cc1nc2c(-c3ccc(Cl)cc3)c(C)[nH]n2c(=O)c1Cc1ccccc1	ugtP null kill 100, RN4220 kill 100
Cc1cccc(CSC(Nc2ccc(F)cc2)=C(C#N)C#N)c1	ugtP null kill 97, RN4220 kill 100 (no result: TcdB inh)
Cn1c(/C=C/c2ccc([N+](=O)[O-])o2)nc2ccccc2c1=O	ugtP null kill 96.6, RN4220 kill 99.0 (no result: TcdB inh)
COc1ccc(C(=O)CSc2nc(-c3ccccn3)nc(C)c2Cl)cc1	none
NC(N)=NS(=O)(=O)c1ccc(NC(=S)NC(=O)c2ccccc2)cc1	ugtP null kill active
CCN1/C(=C/c2ccc3cc(C)ccc3[n+]2CC)Sc2ccccc21	ugtP null kill 100, RN4220 kill 100
Cn1c(=O)c2c([nH]c(=S)n2CCCc2ccccc2)n(C)c1=O	none
CCOc1ccccc1C(=O)NCC(=O)NNC(=O)c1cccc(S(=O)(=O)Nc2ccc(OC)cc2)c1	Vc quorum ag 536.2
O=C1C2C(C(=O)N1N=Cc1cc([N+](=O)[O-])ccc1O)C1C=CC2C12CC2 (stereo not given)	RN4220 kill 93 (no result: Vc quorum ag, TcdB inh)
